Reference: PubChem BioAssay AID1159580 (chemical genetic matrix, 2015)
Several values for one entry are separate records, joined by “and”; a condition that tells them apart may be missing. Identical values can stand only once. Out of some 5,500 compounds screened, about 2,000 (36%) were called active. About 18% were inconclusive and are not listed. Rule as the data show it: active = normalized growth mostly below about 0.91 (no sharp cut-off); inconclusive = no clear call, values can overlap the other calls; inactive = mostly above about 0.92. This is one part of the list.

Test: chemical genetic growth profiling, strain panel (AID 1159580);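 also: tested at 20 µM; growth read once vehicle control cultures reached saturation at 30 °C; 1 = growth at the plate median or of vehicle wells; lower values mean less growth of the strain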
Conditions: growth OD

Measured: normalized growth

CC(C)(C)NCC(O)c1ccc(O)c(CO)c1 (stereo not given)
inactive: S. cerevisiae deletion strains, locus YJR075W, strain HOC1, stronger effect = lower value 0.997 and 1.01 | S. cerevisiae deletion strains, locus YKL009W, strain mrt4, stronger effect = lower value 1.02 | S. cerevisiae deletion strains, locus YKL068W, stronger effect = lower value 1.01 | S. cerevisiae deletion strains, locus YKL085W, strain MDH1 (second series), stronger effect = lower value 1.03 | S. cerevisiae deletion strains, locus YKL085W, strain MDH1, stronger effect = lower value 1.03 | S. cerevisiae deletion strains, locus YKL160W, strain elf1, stronger effect = lower value 1.02 | S. cerevisiae deletion strains, locus YKL190W, strain CNB1, stronger effect = lower value 1.02 | S. cerevisiae deletion strains, locus YKR001C, strain vps1, stronger effect = lower value 1.01 | S. cerevisiae deletion strains, locus YKR026C, strain gcn3, stronger effect = lower value 0.999 | S. cerevisiae deletion strains, locus YKR091W, strain srl3, stronger effect = lower value 1 | S. cerevisiae deletion strains, locus YLL001W, strain dnm1, stronger effect = lower value 1.02 | S. cerevisiae deletion strains, locus YLL026W, stronger effect = lower value 1 | S. cerevisiae deletion strains, locus YLL041C, strain sdh2, stronger effect = lower value 1.02 | S. cerevisiae deletion strains, locus YLR027C, strain aat2, stronger effect = lower value 1.01 | S. cerevisiae deletion strains, locus YLR039C, strain RIC1, stronger effect = lower value 1.06 | S. cerevisiae deletion strains, locus YLR058C, strain SHM2, stronger effect = lower value 1.01 | S. cerevisiae deletion strains, locus YLR102C, strain apc9, stronger effect = lower value 1.01 | S. cerevisiae deletion strains, locus YLR113W, strain HOG1, stronger effect = lower value 1.01 | S. cerevisiae deletion strains, locus YLR221C, strain rsa3, stronger effect = lower value 1.01 | S. cerevisiae deletion strains, locus YLR258W, strain gsy2, stronger effect = lower value 1.02 | S. cerevisiae deletion strains, locus YLR262C, strain YPT6 (second series), stronger effect = lower value 1 | S. cerevisiae deletion strains, locus YLR262C, strain YPT6, stronger effect = lower value 1.04 | S. cerevisiae deletion strains, locus YLR268W, strain sec22, stronger effect = lower value 1.02 | S. cerevisiae deletion strains, locus YLR320W, strain mms22, stronger effect = lower value 1.02 | S. cerevisiae deletion strains, locus YLR330W, strain CHS5, stronger effect = lower value 1.01 | S. cerevisiae deletion strains, locus YLR342W, strain FKS1 (second series), stronger effect = lower value 1.04 | S. cerevisiae deletion strains, locus YLR342W, strain FKS1, stronger effect = lower value 1.01 | S. cerevisiae deletion strains, locus YLR357W, strain rsc2, stronger effect = lower value 1.04 | S. cerevisiae deletion strains, locus YLR370C, strain arc18, stronger effect = lower value 1.01 | S. cerevisiae deletion strains, locus YLR371W, strain rom2, stronger effect = lower value 1 | S. cerevisiae deletion strains, locus YLR384C, strain iki3, stronger effect = lower value 1.02 | S. cerevisiae deletion strains, locus YLR418C, strain cdc73, stronger effect = lower value 1.05 | S. cerevisiae deletion strains, locus YML016C, strain PPZ1, stronger effect = lower value 1.01 | S. cerevisiae deletion strains, locus YML032C, strain rad52, stronger effect = lower value 1.01 | S. cerevisiae deletion strains, locus YML120C, strain ndi1, stronger effect = lower value 1 | S. cerevisiae deletion strains, locus YML124C, strain tub3, stronger effect = lower value 1.01 | S. cerevisiae deletion strains, locus YMR058W, strain fet3, stronger effect = lower value 1 | S. cerevisiae deletion strains, locus YMR078C, strain ctf18, stronger effect = lower value 1.02 | S. cerevisiae deletion strains, locus YMR125W, strain sto1, stronger effect = lower value 1.03 | S. cerevisiae deletion strains, locus YMR129W, stronger effect = lower value 1.01 | S. cerevisiae deletion strains, locus YMR205C, strain PFK2, stronger effect = lower value 1.02 | S. cerevisiae deletion strains, locus YMR223W, strain ubp8, stronger effect = lower value 1.06 | S. cerevisiae deletion strains, locus YMR231W, strain pep5, stronger effect = lower value 1.01 | S. cerevisiae deletion strains, locus YMR263W, strain SAP30, stronger effect = lower value 1.02 and 1 | S. cerevisiae deletion strains, locus YMR307W, strain GAS1, stronger effect = lower value 1.11 and 0.997 and 0.979 | S. cerevisiae deletion strains, locus YNL067W, strain RPL9B, stronger effect = lower value 1.01 | S. cerevisiae deletion strains, locus YNL071W, strain lat1, stronger effect = lower value 1 | S. cerevisiae deletion strains, locus YNL128W, strain TEP1, stronger effect = lower value 1.02 | S. cerevisiae deletion strains, locus YNL175C, strain NOP13, stronger effect = lower value 1 and 1.03 | S. cerevisiae deletion strains, locus YNL183C, strain NPR1, stronger effect = lower value 0.974 | S. cerevisiae deletion strains, locus YNL197C, strain WHI3, stronger effect = lower value 1 and 1.01 | S. cerevisiae deletion strains, locus YNL209W, strain ssb2, stronger effect = lower value 1.02 | S. cerevisiae deletion strains, locus YNL224C, strain SQS1, stronger effect = lower value 0.996 and 1 | S. cerevisiae deletion strains, locus YNL233W, strain BNI4, stronger effect = lower value 0.99 | S. cerevisiae deletion strains, locus YNL248C, strain rpa49, stronger effect = lower value 1.03 | S. cerevisiae deletion strains, locus YNL250W, strain rad50, stronger effect = lower value 1.02 | S. cerevisiae deletion strains, locus YNL271C, strain bni1, stronger effect = lower value 1.02 | S. cerevisiae deletion strains, locus YNL298W, strain CLA4, stronger effect = lower value 1.02 | S. cerevisiae deletion strains, locus YNL307C, strain MCK1, stronger effect = lower value 1.02 | S. cerevisiae deletion strains, locus YNL322C, strain KRE1 (second series), stronger effect = lower value 1.01 | S. cerevisiae deletion strains, locus YNL322C, strain KRE1, stronger effect = lower value 1.01 and 1.03 | S. cerevisiae deletion strains, locus YNR049C, strain mso1, stronger effect = lower value 1.01 | S. cerevisiae deletion strains, locus YNR052C, strain pop2, stronger effect = lower value 1.02 | S. cerevisiae deletion strains, locus YOL006C, strain TOP1, stronger effect = lower value 1.05 | S. cerevisiae deletion strains, locus YOL012C, strain htz1 1.03 | S. cerevisiae deletion strains, locus YOL147C, strain pex11, stronger effect = lower value 1.02 | S. cerevisiae deletion strains, locus YOR001W, strain rrp6, stronger effect = lower value 1.01 | S. cerevisiae deletion strains, locus YOR061W, strain CKA2, stronger effect = lower value 1.01 | S. cerevisiae deletion strains, locus YOR069W, strain VPS5, stronger effect = lower value 1.01 | S. cerevisiae deletion strains, locus YOR070C, strain gyp1, stronger effect = lower value 1.02 | S. cerevisiae deletion strains, locus YOR080W, strain dia2, stronger effect = lower value 1.03 | S. cerevisiae deletion strains, locus YOR083W, strain WHI5 (second series), stronger effect = lower value 1.01 | S. cerevisiae deletion strains, locus YOR083W, strain WHI5, stronger effect = lower value 0.966 | S. cerevisiae deletion strains, locus YOR106W, strain vam3, stronger effect = lower value 1.01 | S. cerevisiae deletion strains, locus YOR136W, strain idh2, stronger effect = lower value 1.02 | S. cerevisiae deletion strains, locus YOR144C, strain elg1, stronger effect = lower value 1.02 | S. cerevisiae deletion strains, locus YOR184W, strain ser1, stronger effect = lower value 1.02 | S. cerevisiae deletion strains, locus YOR231W, strain MKK1, stronger effect = lower value 1.02 | S. cerevisiae deletion strains, locus YOR265W, strain rbl2, stronger effect = lower value 1.01 | S. cerevisiae deletion strains, locus YOR270C, strain vph1, stronger effect = lower value 1.02 | S. cerevisiae deletion strains, locus YOR290C, strain snf2, stronger effect = lower value 1.03 | S. cerevisiae deletion strains, locus YOR316C, strain cot1, stronger effect = lower value 1.01 | S. cerevisiae deletion strains, locus YPL051W, strain arl3, stronger effect = lower value 1.01 | S. cerevisiae deletion strains, locus YPL055C, strain LGE1, stronger effect = lower value 1.01 | S. cerevisiae deletion strains, locus YPL078C, strain atp4, stronger effect = lower value 1 | S. cerevisiae deletion strains, locus YPL106C, strain sse1, stronger effect = lower value 1.04 | S. cerevisiae deletion strains, locus YPL240C, strain hsp82, stronger effect = lower value 1.02 | S. cerevisiae deletion strains, locus YPL241C, strain CIN2, stronger effect = lower value 1.01 | S. cerevisiae deletion strains, locus YPL256C, strain CLN2, stronger effect = lower value 1.04 | S. cerevisiae deletion strains, locus YPR119W, strain clb2, stronger effect = lower value 1.01 | S. cerevisiae deletion strains, locus YPR141C, strain kar3, stronger effect = lower value 1.01 | S. cerevisiae deletion strains, locus YPR163C, strain tif3, stronger effect = lower value 1.02 | S. cerevisiae deletion strains, locus YPR167C, strain met16, stronger effect = lower value 1.02 | S. cerevisiae deletion strains, strain wtn01, stronger effect = lower value 1.04 | S. cerevisiae strains, strain wild type, stronger effect = lower value 1.01
